Bioassay records from PubChem.
BAZ2B inh = qHTS Assay for Inhibitors of BAZ2B | 360,000 compounds, 4.4% hits | AlphaScreen BAZ2B-H3K14Ac peptide displacement | AID 504333, 2011 | Potency, µM (titrated, usually from 114 µM), inactives show at the top dose activity change, negative = inhibition, most hits filed as inhibitors; note: % is set by controls: 0 for no effect and ±100 for the full control effect; nearly all actives have a fitted effect of over 60% in size
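Compounds, titrated to a top concentration of 110 uM, were incubated 30 min at room temperature with preformed BAZ2B/acetyl-K14 H3 peptide complex (50 nM each). Proximity signal was measured by AlphaScreen after 20 min with beads.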
L3MBTL1 inh = qHTS Assay for the Inhibitors of L3MBTL1; Lethal(3)malignant brain tumor-like protein 1 (Homo sapiens), Q9Y468; AlphaScreen L3MBTL1–H3K9me1 peptide binding; Potency, µM (titrated, usually from 57.1 µM), for the others: at the highest dose activity, negative = inhibition, actives largely listed as inhibitors; 230,000 compounds, 0.66% hits; note: % is set by controls: 0 for no effect and ±100 for the full control effect; nearly all actives have a fitted effect of over 60% in size
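L3MBTL1 50 nM + b-AHA-H3(1-15)K9me1 75 nM, 30 min RT; compound added, 30 min RT; streptavidin donor/Ni-chelate acceptor beads 10 ug/mL each final, 30 min RT dark; AlphaScreen read.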
JMJD2A Tudor inh = qHTS Assay for Inhibitors of JMJD2A-Tudor Domain | AlphaScreen JMJD2A-Tudor / H3K4me3 peptide binding | Lysine-specific demethylase 4A (Homo sapiens), O75164 | Potency, µM (doses to about 114 µM), inactives show at the highest dose activity change, negative = inhibition, hits mostly inhibitors | 390,000 compounds, 4.4% hits; note: % is set by controls: 0 for no effect and ±100 for the full control effect; nearly all actives have a fitted effect of over 50% in size
Target sequence (O75164 whole entry, looked up, the tested form may be a part): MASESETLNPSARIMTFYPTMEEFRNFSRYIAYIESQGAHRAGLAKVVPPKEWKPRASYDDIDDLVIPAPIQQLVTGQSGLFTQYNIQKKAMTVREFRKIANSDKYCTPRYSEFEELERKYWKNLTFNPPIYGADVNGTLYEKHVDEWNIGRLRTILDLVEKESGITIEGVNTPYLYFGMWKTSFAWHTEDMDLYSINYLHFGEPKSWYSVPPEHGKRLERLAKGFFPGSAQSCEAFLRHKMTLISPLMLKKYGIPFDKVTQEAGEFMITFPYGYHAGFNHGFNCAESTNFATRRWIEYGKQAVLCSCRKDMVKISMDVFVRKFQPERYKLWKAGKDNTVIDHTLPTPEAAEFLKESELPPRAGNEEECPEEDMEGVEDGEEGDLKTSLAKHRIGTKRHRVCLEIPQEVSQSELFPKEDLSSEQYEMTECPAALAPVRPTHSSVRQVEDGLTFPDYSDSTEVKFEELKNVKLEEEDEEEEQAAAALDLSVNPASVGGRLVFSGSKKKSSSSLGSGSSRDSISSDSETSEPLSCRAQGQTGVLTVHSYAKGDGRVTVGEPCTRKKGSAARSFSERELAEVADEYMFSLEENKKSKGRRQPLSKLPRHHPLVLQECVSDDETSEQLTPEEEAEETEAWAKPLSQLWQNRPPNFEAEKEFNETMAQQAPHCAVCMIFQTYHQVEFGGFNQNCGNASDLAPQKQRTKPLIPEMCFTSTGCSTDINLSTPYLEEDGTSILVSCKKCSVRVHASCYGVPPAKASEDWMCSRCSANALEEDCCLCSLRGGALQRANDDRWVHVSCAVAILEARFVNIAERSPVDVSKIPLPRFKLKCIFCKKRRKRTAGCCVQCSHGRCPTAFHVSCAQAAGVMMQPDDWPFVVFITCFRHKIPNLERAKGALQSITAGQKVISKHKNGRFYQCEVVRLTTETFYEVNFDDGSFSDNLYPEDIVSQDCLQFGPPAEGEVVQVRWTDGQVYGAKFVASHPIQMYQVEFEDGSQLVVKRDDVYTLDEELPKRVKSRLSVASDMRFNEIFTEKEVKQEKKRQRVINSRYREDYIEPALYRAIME
Sfp inh = qHTS Assay for Inhibitors of Bacillus subtilis Sfp phosphopantetheinyl transferase (PPTase); 4'-phosphopantetheinyl transferase ffp (Bacillus subtilis), Q9F4F7; Biochemical Sfp PPTase activity, qHTS; Potency, µM, without a hit: largest response in the series, negative = inhibition, most hits filed as inhibitors; 310,000 compounds, 3.5% hits; AID 1490, 2009;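 note: the enzyme is Sfp with the accession as filed and its product quenches rhodamine fluorescence; 0% = enzyme reaction without inhibitor and -100% = no enzyme wells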
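Fluorescence-quenching assay: 15 nM Sfp-PPTase preincubated 15 min at room temperature with compound, then 5 uM rhodamine-CoA and 12.5 uM BHQ-2-labelled YbbR peptide added. Fluorescence (ex 525/em 598 nm) read at start and after 30 min; difference gives rate.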
G9a block = qHTS Assay for Inhibitors of Histone Lysine Methyltransferase G9a | G9a H3K9 monomethylation, AlphaScreen, 2 h | Potency, µM (series often up to 102 µM), for the others: at the highest dose activity, negative = inhibition, actives largely listed as inhibitors | 350,000 compounds, 8.8% hits | AID 504332, 2011; note: % is set by controls: 0 for no effect and ±100 for the full control effect; nearly all actives have a fitted effect of over 75% in size
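Signal arises when biotinylated H3K9 peptide, once monomethylated, bridges streptavidin donor and antibody-captured acceptor beads. Enzyme at 20 nM was preincubated 15 min with test compounds; peptide 500 nM and SAM 20 uM then reacted for 2 h.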
HP1b chromo inh = HTS for Inhibitors of HP1-beta Chromodomain Interactions with Methylated Histone Tails; AlphaScreen HP1-beta / biotin-H3K9me3 peptide binding; Chromobox protein homolog 1 (Homo sapiens), P83916; Potency, µM (top dose mostly 114 µM), inactives show at the highest dose activity change, negative = inhibition, hits mostly inhibitors; 390,000 compounds, 0.56% hits; note: nearly all actives have a fitted effect of over 70% in size
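HP1-beta protein (50 nM final) preincubated 30 min at room temperature with biotinylated H3(1-18)K9me3 peptide (50 nM) in PBS pH 7.4, 0.01% Tween-20, then compound added for 30 min. AlphaScreen streptavidin donor/nickel chelate acceptor beads (10 ug/mL final), 30 min dark, luminescence read.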
Starred values were filed as active, the others as inactive; ? = inconclusive; · = no result given; [ ] = dose if it differs, or a comment. In the library only some 12% were active in any assay of this set; here they are far more common. Calls come from the whole dose curve; as a rule, active = well fitted curve in the direction sought with a large enough effect; inconclusive = small, poorly fitted or top-dose-only effect, or another doubt; inactive = no such curve, though single readings can be large; an effect the other way counts as inactive or inconclusive. Potency is the fitted concentration of half-maximal effect.

SMILES | BAZ2B inh | L3MBTL1 inh | JMJD2A Tudor inh | Sfp inh | G9a block | HP1b chromo inh
O=C1C=CC(=O)N1Cc1ccccn1 | · | · | -9% | · | · | 59%
CCC(C)[C@H]1CNCCN1CCc1cccc2ccccc12 (stereo partly specified) | ? | -8% | 56µM* | · | 18%[2.33 µM] | 0%
O=S(=O)(c1ccc(C2CCCCC2)cc1)N1CCN(c2cc(Cl)ccc2Cl)CC1 | -8% | · | -1% | · | 2%[59 µM] | 7%
Clc1ccc(N2CCN(Cc3c[nH]c4ncccc34)CC2)cc1 | 6% | -7% | ? | -8% | -29%[59 µM] | 12%
COc1ccc(/C=N/n2c(C)nnc2C)c(OC)c1OC | 12% | 39% | -8% | 9% | 22%[59 µM] | 35%
COc1cc(-c2nc(Cn3nnc(C(=O)Nc4ccccc4C)c3C)c(C)o2)cc(OC)c1OC | 1% | · | -7% | · | 2%[59 µM] | 24%
COc1ccc([N+](=O)[O-])cc1-n1cccc1 | 50µM* | -14% | ? | 6% | 5%[59 µM] | ?
CCN(CC)c1ccc(NC2=C(Cl)C(=O)c3ccccc3C2=O)cc1 | 2.2µM* | ? | 2.5µM* | ? | 1.8µM* | 4µM*
COc1ccc(NS(=O)(=O)c2ccc3[nH]c4c(c3c2)CCCC4)cc1OC | ? | · | 45µM* | · | 11µM* | ?
COc1ccc(Nc2nc(-c3ccc4c(c3)NC(=O)CO4)cs2)cc1 | -26% | 0% | ? | -12% | 45µM* | ?
Cc1cc(NC(=O)c2ccc3[nH]c(C)c(C)c3c2)ccn1 | 50µM* | · | -17% | 4% | ? | 13%
O=C(C[n+]1cc(-c2ccccc2)n2c1CCCCC2)c1ccc(Cl)cc1 | -3% | 12% | 3% | 4% | -9%[59 µM] | 44%
CCCCNc1c(-c2ccc(SC(C)CC)c(OC)c2)nc2ccc(C)cn12 (stereo unspecified) | 50µM* | -1% | ? | · | -5%[2.33 µM] | 7%
COc1cccc(Nc2ccc(N3CCCCC3)cc2)c1OC | 14µM* | 35µM* | 32µM* | · | -23%[0.501 µM] | 32µM*
N=c1c2c(ccn1-c1ccccc1)Oc1ccc3ccccc3c1C2c1ccccc1 (stereo unspecified) | · | · | 40µM* | · | · | ·
O=C(NC(=S)Nc1cccnc1)c1cccs1 | -23% | -2% | ? | 56µM* | ? | 11%
O=C(c1ccccc1)N1CCc2cc(CNS(=O)(=O)c3ccc(Cl)s3)ccc21 | 1% | · | -19% | · | 3%[59 µM] | 19%[57 µM]
Cc1ccccc1NC(=O)N1CCc2cc(S(=O)(=O)N3CCC(C)CC3)ccc21 | 3% | · | -4% | · | -2%[59 µM] | 49%
O=C(NC(=S)NNC(=O)[C@H]1C[C@@H]1c1ccccc1)c1ccc(F)cc1 | 2% | 13% | -20% | ? | · | -5%
Cc1ccc2nc3c(cc(C(=O)NCc4cccnc4)c(=N)n3C(C)C)c(=O)n2c1 | 1% | 3% | · | 14% | 40µM* | ·
COc1ccccc1/C=C/C=N/n1c(-c2ccccc2)n[nH]c1=S | -3% | 3% | -36% | -58% | · | 0%
CCOc1ccc(CNc2cccc(SC)c2)cc1 | 40µM* | -25% | 3.2µM* | 10% | 28µM* | 45µM*
CCOC(=O)C1CCN(CC(=O)Nc2cc(S(=O)(=O)N3CCOCC3)ccc2C)CC1 | 79µM* | 8% | 4µM* | -22% | 22µM* | 71µM*
COc1ccc(N2CCN(CCC(O)c3ccc4ccccc4c3)CC2)cc1 (stereo unspecified) | 22% | · | 50µM* | -12% | 40µM* | ?
CCCCn1c(=O)[nH]c(=O)c2c1nc(-c1ccc(-c3ccccc3Br)o1)n2CC | -9% | -6% | -19% | 14µM* | 10µM* | 16%
SMILES | BAZ2B inh | L3MBTL1 inh | JMJD2A Tudor inh | Sfp inh | G9a block | HP1b chromo inh
Cc1nn(-c2cccc(Cl)c2)c2nc(C(F)(F)F)[nH]c(=O)c12 | 1% | -8% | -4% | 19% | -7%[59 µM] | 39%
COc1cc(C(=O)Nc2nnc(CC(C)(C)C)s2)cc(OC)c1OC | 0% | · | 0% | · | ? | 41%
O=C(N/N=C/c1ccc(O)cc1O)C(=O)N/N=C/c1ccc(O)cc1O | 35µM* | 0.71µM* | 2.5µM* | 16% | 28%[59 µM] | -7%
Cc1ccc(-n2c(C)cc(/C=N/NC(N)=S)c2C)cc1 | ? | -17% | ? | -10% | ? | -20%
COc1cc(OC)cc(C(=O)OCC(=O)Nc2nnc(-c3ccccc3)o2)c1 | · | · | 50µM* | · | · | 73%
Cc1ccc2nc(NC(=O)CSc3nccn3Cc3ccc(F)cc3)sc2c1 | ? | · | ? | · | ? | -22%[57 µM]
O=C(c1[nH]ncc1[N+](=O)[O-])N1CCOCC1 | -1% | · | -6% | -14% | 55% | 18%
CCN1CCN(C(=S)NCC2CCCO2)CC1 (stereo unspecified) | 50µM* | -1% | 7.9µM* | -22% | 40µM* | ?
CCOc1ccc(S(=O)(=O)Nc2ccc(C(=O)NCC(c3ccccc3)N(C)C)cc2)cc1 (stereo unspecified) | -1% | · | -28% | -7% | · | 1%
COc1ccc(C(CC(=O)N2CCN(c3ccccc3)CC2)c2c(OC)cc(OC)c3c(-c4ccccc4)cc(=O)oc23)cc1 (stereo unspecified) | 40µM* | · | · | 7% | ? | ·
C(=N\N1CCN(Cc2cccc3ccccc23)CC1)/c1cccnc1 | 40µM* | 51% | 45µM* | -9% | 50µM* | -42%
C=CCNC(=O)c1cc(Cl)cc(Cl)c1 | -4% | · | 45µM* | 11% | -3% | -7%
CC1(C)Cc2c(c(-c3ccco3)nc3sc4c(NCCN5CCOCC5)ncnc4c23)CO1 | -2% | -12% | -26% | -4% | 18µM* | -4%
Cc1ccsc1/C=N/Nc1ccc(F)cc1F | ? | · | -34% | -2% | 1.3µM* | -29%
COC(=O)NNC(=O)CCCOc1ccc(Cl)cc1Cl | 9% | 9% | 1% | 11% | 6%[59 µM] | 28%
